Screening results from PubChem.
Shown are actives, neighbours in structure and some others; about 8.1% of the full set was active somewhere.
KB-V1 cytotox: kills drug-selected multidrug resistant KB-V1 cells. KB-V1 MDR cells viability, CellTiter-Glo, 72 h. Potency, µM (highest dose often 46.1 µM), usual class: cytotoxic. 400,000 compounds, 3.4% hits. AID 1347076; also: % is scaled to controls: 0 for no effect and ±100 for the full control effect; nearly all actives have a fitted effect of over 60% in size
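KB-V1, DMEM (no phenol red) + 10% FBS; cpd pin-transferred, titration series; 72 h, 37 degrees C; CellTiter-Glo, luminescence. Data normalized, curve-fit.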
SW480 rereplic: induces DNA re-replication in SW480 colon adenocarcinoma cells | SW480 DNA re-replication, Hoechst DNA content imaging, 48 h | Potency, µM (top dose mostly 46.1 µM), for the others: at the top dose re-replication activation, usual class: activators | 340,000 compounds, 1.8% hits; also: % of control where 0% means no effect; nearly all actives have a fitted effect of over 55% in size
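First, 250 cells per well were seeded. Next, compound or vehicle (23 nL) was pinned in, plates sat 48 hr at 37 C. Finally Hoechst was added for 40 min before fluorescence scanning.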
KB-3-1 tox: kills parental KB-3-1 adenocarcinoma cells. AID 1347075. 400,000 compounds, 1.4% hits. KB-3-1 viability, CellTiter-Glo ATP luminescence, 72 h. Potency, µM (titrated, usually from 46.1 µM), actives largely listed as cytotoxic; also: % is scaled to controls: 0 for no effect and ±100 for the full control effect; nearly all actives have a fitted effect of over 60% in size
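KB-3-1 cells, DMEM (no phenol red) + 10% FBS; compound by pin transfer, 72 h, 37 °C. Readout: CellTiter-Glo luminescence after 10 min. Data normalized, curve-fitted.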
ELG1 DNA repair: blocks ELG1-dependent DNA repair in HEK293T cells; 330,000 compounds, 2.3% hits; Potency, µM (series often up to 46.1 µM), without a hit: at the top dose activity change, negative = inhibition, most hits filed as inhibitors; HEK293T ELG1-luciferase reporter, luminescence, 16 h; DNA damage induced by 5-fluorouridine; also: % is scaled to controls: 0 for no effect and ±100 for the full control effect; nearly all actives have a fitted effect of over 55% in size
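Quantitative HTS, concentration-response format. 2,000 cells/well co-treated with 5-fluorouridine and compound, 16 hr in 5% CO2 at 37 °C; ONE-Glo luminescence read after 30 min.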
MCF10A rereplic: induces DNA re-replication in MCF 10a normal breast cells; Potency, µM (series often up to 46.1 µM), inactives show at the top dose activity, positive = re-replication, most hits filed as activators; MCF 10A DNA re-replication, Hoechst nuclear intensity, 48 h; 350,000 compounds, 2.9% hits; also: % of control where 0% means no effect; nearly all actives have a fitted effect of over 50% in size
ELG1-Luc inh: inhibits ELG1-dependent DNA repair in HEK293T cells, confirmed | shares compounds with ELG1 DNA repair | HEK293T ELG1-luciferase levels, luminescence; cells co-treated with 5-fluorouridine | Potency, µM (top dose mostly 46.1 µM), inactives show top-dose activity change, negative = inhibition, usual class: inhibitors | 670 compounds, 68% hits | AID 624248; also: % is scaled to controls: 0 for no effect and ±100 for the full control effect; nearly all actives have a fitted effect of over 55% in size
ELG1-Luc MMS: inhibits ELG1-dependent repair under MMS stimulation in HEK293T cells | shares compounds with ELG1 DNA repair | HEK293T luciferase-tagged ELG1 level, MMS stimulated | Potency, µM (doses to about 46.1 µM), for the others: at the top dose activity change, negative = inhibition, hits mostly inhibitors | 670 compounds, 53% hits; also: % is scaled to controls: 0 for no effect and ±100 for the full control effect; nearly all actives have a fitted effect of over 60% in size
ELG1 5-FU: confirmation of ELG1 repair inhibitors: viability with 5FU; shares compounds with ELG1 DNA repair; cell viability with 5-FU, ELG1-dependent repair; Potency, µM (series often up to 46.1 µM), inactives show top-dose activity change, negative = viability loss, hits mostly cytotoxic; 670 tested, under 10 active; AID 624250;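 also: ELG1-luc HEK293T cells cotreated with 5-fluorouridine at 10 µM final; viability measured 16 h after compound addition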
ELG1 MMS cell: confirmation of ELG1 repair inhibitors: viability with MMS | shares compounds with ELG1 DNA repair | Cell viability with MMS, ELG1-dependent DNA repair | Potency, µM (highest dose often 46.1 µM), inactives show at the top dose activity change, negative = viability loss, most hits filed as cytotoxic | 670 compounds, 33% hits | AID 624251;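 also: ELG1-luc HEK293T cells co-treated with 10 µM MMS; viability read 16 h after compound addition; % is scaled to controls: 0 for no effect and ±100 for the full control effect; nearly all actives have a fitted effect of over 60% in size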
ELG1 unstim viab: counter-screen for ELG1 repair inhibitors: unstimulated cell viability | cell viability counter-screen, unstimulated, luminescence | AID 624252 | Potency, µM (series often up to 45.9 µM), without a hit: at the top dose activity change, negative = loss of viability, most hits filed as cytotoxic | 900 compounds, 8% hits | shares compounds with ELG1 DNA repair;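 also: compound exposure lasted 16 hours before reading; % is scaled to controls: 0 for no effect and ±100 for the full control effect; nearly all actives have a fitted effect of over 55% in size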
An asterisk follows results filed as active. Calls follow the shape of the dose curve; as a rule, active = well fitted curve in the direction sought with a large enough effect; inconclusive = small, poorly fitted or top-dose-only effect, or another doubt; inactive = no such curve, though single readings can be large; an effect the other way counts as inactive or inconclusive. Potency is read from the fitted curve at half-maximal effect.

CCN(CC)C(=O)c1ccc(C(=O)c2ccccc2)cc1 was read as KB-V1 cytotox inactive, SW480 rereplic -7%, KB-3-1 tox inactive, ELG1 DNA repair inconclusive and MCF10A rereplic 3%.
COc1cccc(NC(=O)CSc2nnc(-c3ccc(C)cc3)o2)c1 was read as KB-V1 cytotox inactive, SW480 rereplic 2%, KB-3-1 tox inactive, ELG1 DNA repair inconclusive, MCF10A rereplic 0% and ELG1 unstim viab 1%.
`O=C(COc1ccc2ccc(=O)oc2c1)N1CCN(C(=O)C2COc3ccccc3O2)CC1` (configuration not stated) gave KB-V1 cytotox inactive, SW480 rereplic -12%, KB-3-1 tox inactive, ELG1 DNA repair 1.5µM*, MCF10A rereplic 4%, ELG1-Luc inh 2.8µM*, ELG1-Luc MMS 14%, ELG1 5-FU inconclusive, ELG1 MMS cell 0% and ELG1 unstim viab -1%.
For Cc1c(C)c2ccc(OCC(=O)N3CCN(C(=O)C4COc5ccccc5O4)CC3)cc2oc1=O (configuration not stated) the results were KB-V1 cytotox inactive, SW480 rereplic 4%, KB-3-1 tox inactive, ELG1 DNA repair 1.8µM*, MCF10A rereplic -3%, ELG1-Luc inh 4µM*, ELG1-Luc MMS -18%, ELG1 5-FU inconclusive, ELG1 MMS cell -6% and ELG1 unstim viab inconclusive.
For Cc1cc(C(=O)N2CCCC(C(=O)c3ccc(Oc4ccccc4)cc3)C2)n[nH]1 (configuration not stated) the results were KB-V1 cytotox inactive, SW480 rereplic inconclusive, KB-3-1 tox inactive, ELG1 DNA repair inconclusive and MCF10A rereplic -2%.
Screening Cc1cc(C)n2nc(C)c(-c3ccc(Cl)cc3)c2n1 returned KB-V1 cytotox inactive, SW480 rereplic -49%, KB-3-1 tox inconclusive, ELG1 DNA repair -3% and MCF10A rereplic -3%.
`Cc1ccccc1-c1nnc(SCC(=O)Nc2cccnc2Cl)o1` gave KB-V1 cytotox inactive, SW480 rereplic -8%, KB-3-1 tox inconclusive, ELG1 DNA repair inconclusive, MCF10A rereplic -18% and ELG1 unstim viab 25µM*.
For CCOc1ccc(CCNC(=O)c2cc(-c3ccccc3)c(N3CCOCC3)s2)cc1 the results were KB-V1 cytotox inactive, SW480 rereplic -1%, KB-3-1 tox inactive and MCF10A rereplic -10%.
